The target of assay [1] is Acetylcholinesterase (Homo sapiens) (UniProt P22303). The assay is described as follows: Acetylcholinesterase (AChE) small molecule antagonists: colormetric cell-based qHTS assay (AID 1347395). Further: nearly all actives have a fitted effect of over 30% in size. The essentials: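 Colorimetric read-out: DTNB detects thiocholine released when cellular AChE in SH-SY5Y cells hydrolyses acetylthiocholine. Cells attached overnight, received compound for 30 min at 37 C, then substrate mix for 90 min at 37 C.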
For orientation: In qHTS, concentration-response curves come from the screen itself.

Assay [2] has the same target. The assay is described as follows: Acetylcholinesterase (AChE) small molecule antagonists: enzyme-based qHTS assay (AID 1347397). Further: nearly all actives have a fitted effect of over 55% in size. As to conditions: Potency: AChE enzyme activity inhibition; outcome: AChE enzyme activity inhibition. The essentials:
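Colorimetric DTNB readout of acetylthiocholine hydrolysis, 10 min at room temperature, after 30 min room-temperature exposure of 50 mU/mL recombinant human enzyme to compound; DMSO vehicle control.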

For assay [3] the target is unchanged. Briefly: Acetylcholinesterase (AChE) small molecule antagonists: fluorescence cell-based qHTS assay (AID 1347398). Further: nearly all actives have a fitted effect of over 50% in size. As to conditions: Potency: AChE activity; outcome: AChE activity. The essentials:
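Cellular AChE activity read as thiocholine from acetylthiocholine hydrolysis, detected by Thiolite Green fluorescence at 490/520 nm after 40 min at room temperature. Compounds were pre-incubated 30 min at 37 C on adherent SH-SY5Y cells.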

The target is the same in assay [4]. Briefly: Acetylcholinesterase (AChE) small molecule antagonists: enzyme-based qHTS assay with human liver microsomes (AID 1347399). Further: nearly all actives have a fitted effect of over 60% in size. Conditions: Potency: qHTS inhibition; outcome: qHTS inhibition. In short, it runs like this:
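Recombinant human AChE (50 mU/mL in the enzyme mix) and human liver microsomes (0.25 mg/mL final) were preincubated with compound and NADPH (0.25 mg/mL final) for 30 min at 37 C. Acetylthiocholine/DTNB was then added; thiocholine was read colorimetrically after 10 min at room temperature.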

A number with no mark means an inactive call. Records with an inconclusive call do not appear. Active and inactive are the calls of the source. The call rests on the fitted dose curve. Residues, ends and D or L forms follow the SMILES beside them.

activity, negative = inhibition, activity change, negative = inhibition and Potency data for 60 compounds are collected here from PubChem BioAssay (Tox21).
On the % scale 0 is the no-effect control and ±100 the full control effect; potency means the concentration at half of the fitted maximal effect.

Sequence of Acetylcholinesterase (Homo sapiens) (P22303 whole entry, looked up): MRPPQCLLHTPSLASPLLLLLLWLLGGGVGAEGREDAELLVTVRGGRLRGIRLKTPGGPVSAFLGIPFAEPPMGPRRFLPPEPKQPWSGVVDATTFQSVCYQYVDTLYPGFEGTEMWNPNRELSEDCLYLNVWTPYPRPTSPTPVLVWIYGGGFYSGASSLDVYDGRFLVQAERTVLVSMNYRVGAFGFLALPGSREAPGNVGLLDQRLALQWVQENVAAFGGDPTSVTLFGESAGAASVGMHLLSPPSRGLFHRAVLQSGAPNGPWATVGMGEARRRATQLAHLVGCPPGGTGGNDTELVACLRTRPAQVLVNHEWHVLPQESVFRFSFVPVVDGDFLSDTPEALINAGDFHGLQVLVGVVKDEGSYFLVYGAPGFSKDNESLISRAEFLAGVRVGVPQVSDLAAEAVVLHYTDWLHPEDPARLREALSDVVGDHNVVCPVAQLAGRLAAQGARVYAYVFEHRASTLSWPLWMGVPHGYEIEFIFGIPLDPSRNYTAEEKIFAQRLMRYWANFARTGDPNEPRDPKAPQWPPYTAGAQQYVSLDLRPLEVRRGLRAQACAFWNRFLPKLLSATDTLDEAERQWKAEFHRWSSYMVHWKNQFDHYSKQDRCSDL

Consider `Oc1cn2c(n1)Nc1ccc(Cl)c(Cl)c1C2`, for which the activity, negative = inhibition in assay [1] is -9.64% [at 23.6 µM]. The activity change, negative = inhibition in assay [2] is 0.842% [at 23.6 µM]; in assay [3] it was -3.43% [at 23.8 µM]; in assay [4], 0.168% [at 23.6 µM].
For `CCOC=C(C(=O)OCC)C(=O)OCC`, the Potency entry in assay [1], in assay [2], in assay [3] and in assay [4] was “inactive” in each case.
Take `C=C(C)C1CC=C(C)CC1` (stereo not given): the Potency entry in assay [1], in assay [2], in assay [3] and in assay [4] was “inactive” each time.
As to `C=C(C)C(=O)OCCCCCCOC(=O)C(=C)C`, the Potency entry in assay [1], in assay [2], in assay [3] and in assay [4] was “inactive” each time.
Take `CCCCCCCC/C=C\CCCCCCCC(=O)OC`: the Potency result in assay [1], in assay [2], in assay [3] and in assay [4] was “inactive” throughout.
As for `CC1(C)CC(N=C=O)CC(C)(CN=C=O)C1` (stereo not given), the Potency result in assay [1], in assay [2], in assay [3] and in assay [4] was “inactive” throughout.
In the case of `Cc1cc(NS(=O)(=O)c2ccc(N)cc2)nc(C)n1`, the Potency entry in assay [1], in assay [2], in assay [3] and in assay [4] was “inactive” throughout.
Take `c1ccc2sc(SN3CCOCC3)nc2c1`: the Potency entry in assay [1], in assay [2], in assay [3] and in assay [4] was “inactive” in each case.
`C[C@H]1[C@@H](c2ccccc2)NC(=O)N1C`: the Potency entry in assay [1], in assay [2], in assay [3] and in assay [4] was “inactive” throughout.
Consider `O=c1[nH]c2ccc(S(=O)CCN3CCC(Cc4ccc(F)cc4)CC3)cc2o1` (stereo not given), for which the Potency was 6.33 µM (active) in assay [1], 5.64 µM (active) in assay [2], 1.12 µM (active) in assay [3] and 35.6 µM (active) in assay [4].
For the compound `OC1C(O)C(O)C(O)C(O)C1O` (stereo not given), the Potency result in assay [1], in assay [2], in assay [3] and in assay [4] was “inactive” in each case.
With `Nc1ncnc2c1ncn2[C@@H]1O[C@H](CO)[C@@H](O)[C@H]1O`, the Potency result in assay [1], in assay [2], in assay [3] and in assay [4] was “inactive” each time.
Take `CCCCC(=O)O[C@]1(C(=O)CO)CC[C@H]2[C@@H]3CCC4=CC(=O)CC[C@]4(C)[C@H]3[C@@H](O)C[C@@]21C`: the Potency entry in assay [1], in assay [2], in assay [3] and in assay [4] was “inactive” in each case.
Take `CCC(=O)Nc1cccc(N)c1`: the Potency entry in assay [1], in assay [2], in assay [3] and in assay [4] was “inactive” each time.
As for `Nc1cc([N+](=O)[O-])ccc1C(=O)O`, the Potency result in assay [1], in assay [2], in assay [3] and in assay [4] was “inactive” in each case.
In the case of `C=CCCCCCCCCC=O`, the Potency entry in assay [1], in assay [2], in assay [3] and in assay [4] was “inactive” in each case.
Take `C/C=C/C(=O)C1=C(C)CCCC1(C)C`: the Potency result in assay [1], in assay [2], in assay [3] and in assay [4] was “inactive” each time.
Take `CN1CCC(OC(c2ccccc2)c2ccccc2)CC1`: the Potency result in assay [1], in assay [2], in assay [3] and in assay [4] was “inactive” in each case.
Regarding `Nc1ccc(O)cc1`, the Potency result in assay [1], in assay [2], in assay [3] and in assay [4] was “inactive” each time.
For `N[C@H](Cc1c[nH]c2ccccc12)C(=O)O`, the Potency entry in assay [1], in assay [2], in assay [3] and in assay [4] was “inactive” in each case.
With `CO[C@]1(NC(=O)CSC(F)F)C(=O)N2C(C(=O)O)=C(CSc3nnnn3CCO)CO[C@H]21`, the Potency entry in assay [1], in assay [2], in assay [3] and in assay [4] was “inactive” in each case.
Turning to `CC(C)[C@H]1CC[C@@H](C)CC1=O`, the Potency entry in assay [1], in assay [2], in assay [3] and in assay [4] was “inactive” throughout.
In the case of `C[Si](NC1CCCCC1)(NC1CCCCC1)NC1CCCCC1`, the Potency result in assay [1], in assay [2], in assay [3] and in assay [4] was “inactive” throughout.
As to `OC[C@H]1O[C@@](CO)(O[C@H]2O[C@H](CO)[C@@H](O)[C@H](O)[C@H]2O)[C@@H](O)[C@@H]1O`, the Potency result in assay [1], in assay [2], in assay [3] and in assay [4] was “inactive” in each case.
Regarding `CC(=O)O[C@]1(C(C)=O)CC[C@H]2[C@@H]3C[C@H](C)C4=CC(=O)CC[C@]4(C)[C@H]3CC[C@@]21C`, the Potency entry in assay [1], in assay [2], in assay [3] and in assay [4] was “inactive” each time.
For the compound `O=Cc1ccccc1Cl`, the Potency result in assay [1], in assay [2], in assay [3] and in assay [4] was “inactive” in each case.
Turning to `COc1cc(/C=C/c2ccccc2)oc(=O)c1`, the Potency entry in assay [1], in assay [2], in assay [3] and in assay [4] was “inactive” in each case.
For the compound `CC(=O)NS(=O)(=O)c1ccc(N)cc1`, the Potency result in assay [1], in assay [2], in assay [3] and in assay [4] was “inactive” in each case.
Consider `CC(C)c1ccc(C(C)C)cc1`, for which the Potency entry in assay [1], in assay [2], in assay [3] and in assay [4] was “inactive” each time.
Turning to `Cc1ccncc1`, the Potency entry in assay [1], in assay [2], in assay [3] and in assay [4] was “inactive” throughout.
In the case of `NC(=O)c1cn(Cc2c(F)cccc2F)nn1`, the Potency entry in assay [1], in assay [2], in assay [3] and in assay [4] was “inactive” throughout.
Turning to `CC(=O)CC(=O)Nc1ccc(C)cc1C`, the Potency result in assay [1], in assay [2], in assay [3] and in assay [4] was “inactive” in each case.
Consider `CC(C)(CO)[C@@H](O)C(=O)NCCC(=O)O`, for which the Potency result in assay [1], in assay [2], in assay [3] and in assay [4] was “inactive” in each case.
As for `COc1cc(C=O)ccc1O`, the Potency result in assay [1], in assay [2], in assay [3] and in assay [4] was “inactive” throughout.
Consider `CC(=O)Oc1ccc(C2(c3ccc(OC(C)=O)cc3)Oc3ccccc3NC2=O)cc1`, for which the Potency entry in assay [1], in assay [2], in assay [3] and in assay [4] was “inactive” in each case.
For the compound `CCOc1ccc(NC(=O)CC(C)=O)cc1`, the Potency entry in assay [1], in assay [2], in assay [3] and in assay [4] was “inactive” each time.
For the compound `C=C(C)C(=O)OCCCCCCCCCCCC`, the Potency result in assay [1], in assay [2], in assay [3] and in assay [4] was “inactive” throughout.
Regarding `c1ccc(OCc2ccc(CCCN3CCOCC3)cc2)cc1`, the Potency result in assay [1], in assay [2], in assay [3] and in assay [4] was “inactive” each time.
As for `CC(C)Oc1ccccc1O`, the Potency result in assay [1], in assay [2], in assay [3] and in assay [4] was “inactive” in each case.
In the case of `Cn1nnc2c(C(N)=O)ncn2c1=O`, the Potency entry in assay [1], in assay [2], in assay [3] and in assay [4] was “inactive” each time.
For `C[C@@H](Oc1ccc(CNC(=O)c2cccnc2Oc2ccc3c(c2)OCO3)c(F)c1)C(=O)O`, the Potency result in assay [1], in assay [2], in assay [3] and in assay [4] was “inactive” throughout.
Take `NS(=O)(=O)c1ccc(C(=O)O)cc1`: the Potency entry in assay [1], in assay [2], in assay [3] and in assay [4] was “inactive” throughout.
For `CCCCCCCC(OC)OC`, the Potency entry in assay [1], in assay [2], in assay [3] and in assay [4] was “inactive” throughout.
`CCOc1ccc2nc(S(N)(=O)=O)sc2c1`: the Potency result in assay [1], in assay [2], in assay [3] and in assay [4] was “inactive” throughout.
Consider `c1ccc(CCCc2ccncc2)cc1`, for which the Potency entry in assay [1], in assay [2], in assay [3] and in assay [4] was “inactive” throughout.
`CCCCOCCOCCO`: the Potency result in assay [1], in assay [2], in assay [3] and in assay [4] was “inactive” in each case.
As to `CCOCCOCCOCCO`, the Potency entry in assay [1], in assay [2], in assay [3] and in assay [4] was “inactive” in each case.
On to `Cc1cc(C)c(N)c(Cl)c1`, for which the Potency result in assay [1], in assay [2], in assay [3] and in assay [4] was “inactive” in each case.
For the compound `NCc1ccccc1Sc1ccccc1CO`, the Potency entry in assay [1], in assay [2], in assay [3] and in assay [4] was “inactive” in each case.
For `COC(=O)[C@H](Cc1ccccc1)NC(=O)[C@@H](N)CC(=O)O` (H-Asp-Phe-OMe), the Potency entry in assay [1], in assay [2], in assay [3] and in assay [4] was “inactive” in each case.
As for `CCOC(=O)Cc1cccc2ccccc12`, the Potency entry in assay [1], in assay [2], in assay [3] and in assay [4] was “inactive” each time.
With `NC(=O)N(O)[C@@H]1C=C[C@H](Oc2cccc(Oc3ccc(F)cc3)c2)C1`, the Potency entry in assay [1], in assay [2], in assay [3] and in assay [4] was “inactive” in each case.
As for `C[N+]1(CC2COC(c3ccccc3)(c3ccccc3)O2)CCCCC1` (stereo not given), the activity, negative = inhibition in assay [1] was -0.268% [at 23.6 µM]. Further, the activity change, negative = inhibition was 0.437% [at 23.6 µM] in assay [2], -6.49% [at 23.8 µM] in assay [3] and 4.03% [at 23.6 µM] in assay [4].
In the case of `COCCOC[C@H](CC1(C(=O)NC2CCC(C(=O)O)CC2)CCCC1)C(=O)Oc1ccc2c(c1)CCC2` (stereo not given in full), the Potency entry in assay [1], in assay [2], in assay [3] and in assay [4] was “inactive” in each case.
With `CC1=NN(c2ccc(S(=O)(=O)O)cc2)C(=O)C1`, the Potency result in assay [1], in assay [2], in assay [3] and in assay [4] was “inactive” each time.
Take `CCCCC=O`: the Potency entry in assay [1], in assay [2], in assay [3] and in assay [4] was “inactive” in each case.
`CCCCCCC(O)CCCCCCCCCCC(=O)OC` (stereo not given): the Potency result in assay [1], in assay [2], in assay [3] and in assay [4] was “inactive” throughout.
As for `N#C[C@@H]1C[C@@H]2C[C@@H]2N1C(=O)[C@@H](N)C12CC3CC(CC(O)(C3)C1)C2`, the Potency entry in assay [1], in assay [2], in assay [3] and in assay [4] was “inactive” each time.
Turning to `C#C[C@]1(O)CC[C@H]2[C@@H]3[C@H](C)CC4=C(CCC(=O)C4)[C@H]3CC[C@@]21C`, the Potency result in assay [1], in assay [2], in assay [3] and in assay [4] was “inactive” in each case.
As to `C1CCCC1`, the Potency result in assay [1], in assay [2], in assay [3] and in assay [4] was “inactive” in each case.
